Assay [1] is described as follows: Quantitative high throughput screen for delayed death inhibitors of the malarial parasite plastid, 48 hour incubation (AID 488752). Also: nearly all actives have a fitted effect of over 65% in size. Also: potency is read from the fitted curve at half-maximal effect. An outline of the steps:
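First, compound was pinned into RPMI 1640 medium containing 0.5% Albumax. Next, reporter-parasite-infected erythrocytes were added to 2% hematocrit and 0.1% parasitemia. After 48 h at 37 C under 5% CO2, luciferase detection reagent was added and luminescence read.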

The target of assay [2] is Thioredoxin reductase 1, cytoplasmic (Rattus norvegicus) (UniProt O89049). The assay is described as follows: qHTS Assay for Substrates of Mammalian Selenoprotein Thioredoxin Reductase 1 (TrxR1) (AID 488772).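 Also: series mostly up to about 57 µM; 0% is about no effect; a drop in NADPH fluorescence below the no-compound background marks a TrxR1 substrate.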 An outline of the steps:
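In this dual-purpose format, potential substrates are identified from the first fluorescence read after selenite addition, not from the 8-minute delta. Rat enzyme is preincubated with NADPH and then with compound at ~22 deg C.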

The target is the same in assay [3]. The assay is described as follows: qHTS Assay for Inhibitors of Mammalian Selenoprotein Thioredoxin Reductase 1 (TrxR1) (AID 488773). Also: nearly all actives have a fitted effect of over 40% in size. Also: potency is read from the fitted curve at half-maximal effect. Particulars: Potency: inhibition. In short, it runs like this:
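Inhibition is scored from the loss of NADPH fluorescence between first and last reads of an 8-min kinetic run. Selenite (400 uM) was the substrate, added after 15 min compound preincubation at room temperature.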

Assay [4] concerns the target Flap endonuclease 1 (Homo sapiens) (UniProt P39748). The assay is described as follows: qHTS Validation Assay for the Inhibitors of Human Flap endonuclease 1 (FEN1) (AID 488816). Also: % is scaled to controls: 0 for no effect and ±100 for the full control effect. In short, it runs like this: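 Steps: add FEN1 (10 nM reagent) or buffer only; pin compounds; hold 15 min at room temperature; start with substrate, 50 nM final; read at 0 and 15 min; correct, normalize and fit a four-parameter Hill curve.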

Assay [5] has as its target M-phase phosphoprotein 8 (Homo sapiens) (UniProt Q99549). The assay is described as follows: qHTS Validation Assay for Inhibitors for MPP8 Chromodomain Interactions with Methylated Histone Tails (AID 488949). Also: nearly all actives have a fitted effect of over 55% in size. Also: potency is read from the fitted curve at half-maximal effect. In short, it runs like this:
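AlphaScreen read-out: streptavidin donor and nickel chelate acceptor beads (final 10 ug/mL), 30 min in the dark at RT. Complex of 50 nM MPP8 and 50 nM b-H3(1-18)K9me3 peptide had been exposed to compounds for 30 min beforehand.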

The target in assay [6] is Methanococcus maripaludis chaperonin (MmCpn) (UniProt Q6LX38). The assay is described as follows: High-Throughput Screening for Modulators of Cytosolic Chaperonin Activity: MmCpn Primary Screen (AID 488978). Also: 0% is about no effect. In short, it runs like this: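 ADP formation read by HTRF Transcreener, 665/590 nm emission after 320 nm excitation. Enzyme: archaeal chaperonin at 50 nM final; substrate ATP 30 uM final; 10 min, 37C, after 5 min compound preincubation at RT.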

Assay [7] concerns the target Transient receptor potential cation channel subfamily V member 1 (Homo sapiens) (UniProt Q8NER1). The assay is described as follows: HTS Assay for Compounds that Act as Enhancers of the Vanilloid Receptor 1 (AID 488979). Also: 0% is about no effect. In short, it runs like this: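 TRPV1-expressing cells loaded with Fluo-8 calcium dye; compounds added and calcium influx read kinetically for 3 min (agonist phase), then capsaicin at EC20 added and read 2 min more for enhancement. Fluorescence ex 480/em 520 nm.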

Assay [8] addresses D(1A) dopamine receptor (Homo sapiens) (UniProt P21728). The assay is described as follows: HTS Assay for Allosteric Agonists of the Human D1 Dopamine Receptor: Primary Screen for Agonists (AID 488981). Also: 0% is about no effect. An outline of the steps: (§1)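 Tetracycline-induced HEK293 T-REx cells force-coupled to calcium signalling were incubated overnight at 30 C and dye-loaded at room temperature. Calcium flux over 180 s after compound addition flagged agonists; a further 180 s read after EC20 dopamine flagged potentiators.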

Assay [9] has the same target. As to the kind of experiment: HTS Assay for Allosteric Agonists of the Human D1 Dopamine Receptor: Primary Screen for Potentiators (AID 488982). Also: 0% is about no effect. An outline of the steps: as §1
For assay [10] the target is unchanged. As to the kind of experiment: HTS Assay for Allosteric Agonists of the Human D1 Dopamine Receptor: Primary Screen for Antagonists (AID 488983).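 Also: calcium flux response to an EC80 dopamine challenge measured with no-wash dye; % is scaled to controls: 0 for no effect and ±100 for the full control effect; nearly all actives have a fitted effect of over 65% in size.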 An outline of the steps:
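Kinetic fluorescence at 1 cycle/sec tracked intracellular calcium in force-coupled, tetracycline-inducible HEK293 T-REx D1 cells. Loss of response to an EC80 dopamine dose, given 180 s after compound, marked antagonists.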

A short description of assay [11]: Validation screen for small molecules that induce genotoxicity in human embryonic kidney (HEK293T) cells expressing luciferase-tagged ELG1 (AID 493106). Also: 0% is about no effect. In short, it runs like this:
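Cells were dispensed at 2,000 per well, then 23 nL compound or DMSO was pinned in. After 16 hr at 37 °C and 5% CO2, ONE-Glo reagent was added. Luciferase activity was measured following 30 min at room temperature.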

The target of assay [12] is ATPase family AAA domain-containing protein 5 (Homo sapiens) (UniProt Q96QE3). As to the kind of experiment: Validation screen for small molecules that inhibit ELG1-dependent DNA repair in human embryonic kidney (HEK293T) cells expressing luciferase-tagged ELG1 (AID 493107). Also: nearly all actives have a fitted effect of over 70% in size. Also: potency is read from the fitted curve at half-maximal effect. An outline of the steps: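 Cells are dispensed in 1536-well format, then 5-fluorouridine and compound are pinned in. After a 16 hr incubation at 37 °C and 5% CO2, ONE-Glo is added and luciferase measured on a CCD imager.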

Assay [13] concerns the target Thyrotropin-releasing hormone receptor (Homo sapiens) (UniProt P34981). The assay is described as follows: qHTS for Small Molecule Agonists and Allosteric Enhancers of Human TRH Receptor: Validation Screen for Agonists (AID 493127;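 active = calcium activation more than 3 SD above the typical response in the agonist read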;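 also: intracellular calcium rise by fluo-8 fluorescence before TRH EC20 addition; 0% is about no effect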). Particulars: TRH receptor agonist cell assay; at 2 µM; stronger effect = higher value. In short, it runs like this:
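Compounds are added by online pintool to dye-loaded TRHR cells while fluorescence is recorded every second. A rise in calcium signal during the agonist read marks activation; a later 10 nM TRH addition (EC20) serves the separate enhancer mode.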

Assay [14] is described as follows: Nrf2 qHTS screen for inhibitors: Validation (AID 493153; active = well fitted inhibition curve with a large enough effect in the main read-out, with a control signal flat, not every such curve was filed as active; also: potency is read from the fitted curve at half-maximal effect). The conditions noted are these: Potency: luciferase luminescence; viability change: measured here: cytotoxicity max response. An outline of the steps:
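A549 ARE_Fluc, 5% FBS OPTI-MEM; cpd titration, 18-24 h, 37°C/5% CO2. Read 1: CellTiter-Fluor (Ex 405/Em 525), cytotox. Read 2: luciferase lum, Nrf2 activity.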

Assay [15] is described as follows: qHTS for Inhibitors of Cell Surface uPA Generation: Validation Assay (AID 493164).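 Also: RAW 264.7 macrophage cells exposed to compound for 18 h; 0% is about no effect.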 An outline of the steps:
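ATP-Lite luminescence read-out: ATP remains high when uPA activity-dependent LF translocation into the cytoplasm is blocked. RAW 264.7 cells, 18 h compound exposure at 37 C; 7-point titration, 2.45 nM to 38.3 uM final.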

For assay [16], the target named is Chromobox protein homolog 1 (Homo sapiens) (UniProt P83916). The assay is described as follows: qHTS Validation Assay for Inhibitors of HP1-beta Chromodomain Interactions with Methylated Histone Tails (AID 488953). Also: nearly all actives have a fitted effect of over 50% in size. Also: potency is read from the fitted curve at half-maximal effect. An outline of the steps: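 Disruption of preformed HP1-beta:H3K9me3 peptide complexes (both 50 nM, PBS pH 7.4 with 0.01% Tween-20) is measured by AlphaScreen after 30 min compound exposure at room temperature, using streptavidin donor and nickel chelate acceptor beads at 10 ug/mL final.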

In assay [17] the target is Thyrotropin receptor (Homo sapiens) (UniProt P16473). The assay is described as follows: qHTS Assay for Antagonists of the Thyroid Stimulating Hormone Receptor (AID 488980). Also: series mostly up to about 58 µM; 0% is about no effect. In short, it runs like this: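 TSHR-HEK293 cells; 70 uM RO 20-1724 PDE inhibitor; compound + EC80 TSH (4 nM final); anti-cAMP cryptate antibody/cAMP-d2 in lysis buffer, 30 min RT; HTRF 665/620 nm read.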

Assay [18] can be described thus: Quantitative high throughput screen for delayed death inhibitors of the malarial parasite plastid, 96 hour incubation (AID 488745).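 Also: luciferase-expressing P. falciparum in erythrocytes at 2% hematocrit and 0.1% parasitemia; series mostly up to about 29 µM; % is scaled to controls: 0 for no effect and ±100 for the full control effect; nearly all actives have a fitted effect of over 70% in size.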 An outline of the steps:
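Readout is firefly luciferase luminescence from an integrated reporter in P. falciparum; lower signal marks inhibited growth. Cultures at 2% hematocrit and 0.1% parasitemia were treated with compound across two generations (96 h, 37 C, 5% CO2).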

Inconclusive results are not listed. Where a structure was tested more than once in an assay, its records may differ in their call. The source made the active and inactive calls. Unless noted, calls follow the shape of the dose curve; as a rule, active = well fitted curve in the direction sought with a large enough effect; inconclusive = small, poorly fitted or top-dose-only effect, or another doubt; inactive = no such curve, though single readings can be large; an effect the other way counts as inactive or inconclusive.

Chain of ATPase family AAA domain-containing protein 5 (Homo sapiens) (Q96QE3 whole entry, looked up, the tested form may be a part): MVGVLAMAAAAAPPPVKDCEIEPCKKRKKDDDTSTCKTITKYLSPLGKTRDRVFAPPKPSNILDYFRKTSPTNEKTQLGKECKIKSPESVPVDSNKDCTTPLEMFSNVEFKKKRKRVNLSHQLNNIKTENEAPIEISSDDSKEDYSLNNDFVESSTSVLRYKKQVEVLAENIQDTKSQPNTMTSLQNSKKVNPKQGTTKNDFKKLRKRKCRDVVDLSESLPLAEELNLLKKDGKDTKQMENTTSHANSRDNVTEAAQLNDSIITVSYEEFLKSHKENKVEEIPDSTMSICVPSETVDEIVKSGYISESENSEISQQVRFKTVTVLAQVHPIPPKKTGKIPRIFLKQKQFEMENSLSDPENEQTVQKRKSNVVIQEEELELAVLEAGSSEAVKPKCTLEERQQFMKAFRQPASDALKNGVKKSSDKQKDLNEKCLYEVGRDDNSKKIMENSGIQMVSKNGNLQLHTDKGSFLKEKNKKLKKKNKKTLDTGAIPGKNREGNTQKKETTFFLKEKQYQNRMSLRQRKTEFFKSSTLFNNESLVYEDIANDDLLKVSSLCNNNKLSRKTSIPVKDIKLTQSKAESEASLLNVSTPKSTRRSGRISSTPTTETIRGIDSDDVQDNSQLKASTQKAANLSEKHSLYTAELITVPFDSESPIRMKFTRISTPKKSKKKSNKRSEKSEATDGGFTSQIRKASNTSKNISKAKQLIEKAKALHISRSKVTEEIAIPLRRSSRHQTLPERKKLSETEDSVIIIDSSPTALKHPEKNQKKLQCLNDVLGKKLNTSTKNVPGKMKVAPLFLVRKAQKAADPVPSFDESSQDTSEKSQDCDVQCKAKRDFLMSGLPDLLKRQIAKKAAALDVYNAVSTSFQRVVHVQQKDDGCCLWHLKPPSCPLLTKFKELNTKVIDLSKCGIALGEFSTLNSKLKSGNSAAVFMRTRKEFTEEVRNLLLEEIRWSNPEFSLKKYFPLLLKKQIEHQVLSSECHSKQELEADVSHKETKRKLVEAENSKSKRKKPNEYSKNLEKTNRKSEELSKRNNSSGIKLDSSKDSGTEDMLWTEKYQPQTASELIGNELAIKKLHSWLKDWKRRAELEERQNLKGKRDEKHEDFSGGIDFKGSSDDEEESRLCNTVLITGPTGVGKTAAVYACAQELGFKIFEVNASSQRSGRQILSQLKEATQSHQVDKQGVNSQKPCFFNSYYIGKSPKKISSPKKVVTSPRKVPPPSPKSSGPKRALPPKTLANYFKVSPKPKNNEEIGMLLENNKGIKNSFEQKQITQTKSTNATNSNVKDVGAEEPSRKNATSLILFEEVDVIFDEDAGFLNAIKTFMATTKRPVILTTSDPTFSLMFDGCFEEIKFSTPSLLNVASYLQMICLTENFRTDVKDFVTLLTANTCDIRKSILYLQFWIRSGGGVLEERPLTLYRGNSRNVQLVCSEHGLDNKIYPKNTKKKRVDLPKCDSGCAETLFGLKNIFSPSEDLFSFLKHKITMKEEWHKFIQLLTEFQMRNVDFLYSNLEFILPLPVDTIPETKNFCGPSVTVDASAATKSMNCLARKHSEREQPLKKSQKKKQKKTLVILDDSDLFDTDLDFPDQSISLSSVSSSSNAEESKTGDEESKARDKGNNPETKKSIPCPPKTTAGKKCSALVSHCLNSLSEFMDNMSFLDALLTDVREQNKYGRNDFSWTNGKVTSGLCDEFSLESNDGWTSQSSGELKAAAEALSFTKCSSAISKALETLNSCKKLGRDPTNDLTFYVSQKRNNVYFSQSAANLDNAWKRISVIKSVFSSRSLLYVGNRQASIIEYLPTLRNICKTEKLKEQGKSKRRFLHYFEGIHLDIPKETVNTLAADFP
Chain of Thyrotropin-releasing hormone receptor (Homo sapiens) (P34981 whole entry, looked up): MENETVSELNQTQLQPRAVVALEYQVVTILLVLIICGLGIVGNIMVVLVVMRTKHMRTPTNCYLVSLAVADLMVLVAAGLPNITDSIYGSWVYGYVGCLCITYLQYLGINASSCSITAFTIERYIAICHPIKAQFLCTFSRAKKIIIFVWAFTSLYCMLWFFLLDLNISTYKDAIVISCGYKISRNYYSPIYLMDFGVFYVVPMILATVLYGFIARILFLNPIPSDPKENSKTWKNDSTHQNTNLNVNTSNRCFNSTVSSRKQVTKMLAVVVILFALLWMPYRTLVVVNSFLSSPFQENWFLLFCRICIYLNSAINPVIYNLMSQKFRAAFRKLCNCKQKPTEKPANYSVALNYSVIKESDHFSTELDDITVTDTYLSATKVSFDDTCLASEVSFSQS
Chain of M-phase phosphoprotein 8 (Homo sapiens) (Q99549 whole entry, looked up): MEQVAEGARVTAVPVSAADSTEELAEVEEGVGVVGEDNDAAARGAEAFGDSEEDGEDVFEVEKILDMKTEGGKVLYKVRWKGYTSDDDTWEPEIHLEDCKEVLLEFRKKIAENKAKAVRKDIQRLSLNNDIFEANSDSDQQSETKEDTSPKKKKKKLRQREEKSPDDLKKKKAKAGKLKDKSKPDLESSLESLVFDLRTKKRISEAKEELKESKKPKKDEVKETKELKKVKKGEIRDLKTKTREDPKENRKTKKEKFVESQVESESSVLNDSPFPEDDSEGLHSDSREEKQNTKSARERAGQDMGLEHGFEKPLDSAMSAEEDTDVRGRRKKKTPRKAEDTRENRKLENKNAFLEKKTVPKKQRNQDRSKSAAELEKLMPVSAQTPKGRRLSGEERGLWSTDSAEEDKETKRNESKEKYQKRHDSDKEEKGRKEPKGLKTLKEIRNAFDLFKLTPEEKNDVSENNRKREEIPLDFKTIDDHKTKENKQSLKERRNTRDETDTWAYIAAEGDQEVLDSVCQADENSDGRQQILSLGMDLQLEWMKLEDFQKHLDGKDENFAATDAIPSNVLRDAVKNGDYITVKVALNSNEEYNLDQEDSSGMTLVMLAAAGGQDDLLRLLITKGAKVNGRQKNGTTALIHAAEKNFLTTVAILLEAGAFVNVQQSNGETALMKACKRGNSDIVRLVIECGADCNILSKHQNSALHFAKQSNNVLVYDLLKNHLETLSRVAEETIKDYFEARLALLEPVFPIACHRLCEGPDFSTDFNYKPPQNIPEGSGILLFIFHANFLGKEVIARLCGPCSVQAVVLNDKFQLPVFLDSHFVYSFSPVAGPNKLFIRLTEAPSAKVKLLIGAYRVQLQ
Chain of Thyrotropin receptor (Homo sapiens) (P16473 whole entry, looked up): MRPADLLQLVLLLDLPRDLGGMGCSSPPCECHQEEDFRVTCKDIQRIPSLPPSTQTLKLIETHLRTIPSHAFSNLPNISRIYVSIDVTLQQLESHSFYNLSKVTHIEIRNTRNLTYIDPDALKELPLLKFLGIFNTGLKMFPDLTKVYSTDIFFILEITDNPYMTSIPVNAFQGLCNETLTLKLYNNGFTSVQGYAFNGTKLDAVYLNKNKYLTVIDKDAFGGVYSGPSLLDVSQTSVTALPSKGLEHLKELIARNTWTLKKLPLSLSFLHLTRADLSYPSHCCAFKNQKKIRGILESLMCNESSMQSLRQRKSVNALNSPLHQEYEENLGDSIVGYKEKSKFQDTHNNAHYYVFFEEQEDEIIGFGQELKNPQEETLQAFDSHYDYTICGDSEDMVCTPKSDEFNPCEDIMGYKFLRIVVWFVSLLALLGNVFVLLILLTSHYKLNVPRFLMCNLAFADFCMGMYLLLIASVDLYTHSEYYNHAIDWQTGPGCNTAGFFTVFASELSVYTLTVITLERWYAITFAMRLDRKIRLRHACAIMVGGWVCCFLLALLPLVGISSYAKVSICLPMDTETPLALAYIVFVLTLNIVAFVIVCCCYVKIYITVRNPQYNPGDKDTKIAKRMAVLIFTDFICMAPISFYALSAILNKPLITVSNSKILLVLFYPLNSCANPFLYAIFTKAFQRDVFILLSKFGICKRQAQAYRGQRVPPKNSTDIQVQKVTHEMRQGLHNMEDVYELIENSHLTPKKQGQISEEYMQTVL
Chain of Transient receptor potential cation channel subfamily V member 1 (Homo sapiens) (Q8NER1 whole entry, looked up): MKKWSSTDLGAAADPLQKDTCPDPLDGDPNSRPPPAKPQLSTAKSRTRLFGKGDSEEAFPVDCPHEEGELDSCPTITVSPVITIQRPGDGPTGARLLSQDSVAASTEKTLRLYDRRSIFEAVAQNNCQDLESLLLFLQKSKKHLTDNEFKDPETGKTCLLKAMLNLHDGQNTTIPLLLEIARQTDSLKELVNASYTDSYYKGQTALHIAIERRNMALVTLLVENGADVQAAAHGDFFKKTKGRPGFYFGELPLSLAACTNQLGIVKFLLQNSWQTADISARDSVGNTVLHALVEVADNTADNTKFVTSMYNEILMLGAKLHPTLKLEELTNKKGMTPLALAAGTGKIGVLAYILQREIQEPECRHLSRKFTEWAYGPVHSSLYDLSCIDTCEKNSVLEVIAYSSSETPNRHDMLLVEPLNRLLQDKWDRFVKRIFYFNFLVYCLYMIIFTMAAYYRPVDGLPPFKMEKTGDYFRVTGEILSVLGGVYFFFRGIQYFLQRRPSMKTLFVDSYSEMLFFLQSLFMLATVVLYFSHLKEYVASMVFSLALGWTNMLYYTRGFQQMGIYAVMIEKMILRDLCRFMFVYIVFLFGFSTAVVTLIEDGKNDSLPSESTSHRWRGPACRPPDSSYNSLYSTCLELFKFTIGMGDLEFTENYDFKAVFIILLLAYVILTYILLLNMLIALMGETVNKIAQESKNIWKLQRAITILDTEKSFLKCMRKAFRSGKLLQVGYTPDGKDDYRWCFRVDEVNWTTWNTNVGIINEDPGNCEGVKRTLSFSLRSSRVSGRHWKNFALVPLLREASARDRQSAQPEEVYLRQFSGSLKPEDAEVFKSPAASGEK
Chain of Flap endonuclease 1 (Homo sapiens) (P39748 whole entry, looked up): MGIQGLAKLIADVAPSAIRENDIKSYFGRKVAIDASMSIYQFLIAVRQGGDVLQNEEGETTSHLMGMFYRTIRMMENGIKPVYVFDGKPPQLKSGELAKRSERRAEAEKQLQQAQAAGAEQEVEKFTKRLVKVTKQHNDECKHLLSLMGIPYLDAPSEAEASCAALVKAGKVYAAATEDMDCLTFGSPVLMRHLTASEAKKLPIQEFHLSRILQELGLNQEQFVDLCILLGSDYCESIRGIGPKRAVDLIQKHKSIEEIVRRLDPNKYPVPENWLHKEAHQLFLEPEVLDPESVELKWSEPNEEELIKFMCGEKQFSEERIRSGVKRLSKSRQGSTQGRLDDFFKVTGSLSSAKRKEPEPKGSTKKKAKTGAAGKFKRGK

`C[C@]12Cc3cn4c(nc3C=C1CCC1C2CC[C@@]2(C)[C@H]1CC[C@@]2(O)C#N)nc1ccccc14` (stereo partly drawn): the Potency in assay [1] was 3.7 µM (active); in assay [12], 7.3 µM (active); in assay [14], 13 µM (active). The molecule was classed as inactive in assay [2], in assay [6], in assay [7] and in assay [15]. In addition, the Potency result in assay [3], in [4], in assay [5], in [8], in assay [9] and in [10] was “inactive” each time. Further, the Potency entry in [11] was “inactive”. Moreover, the activation in assay [13] is -4.5% (inactive). The viability change in assay [14] is -1.99%.
Turning to `CCS(=O)(=O)Nc1cccc(C(=C2CCCCC2)c2cnc[nH]2)c1`, the call in [2], in assay [6], in [7] and in assay [15] was inactive. For the same molecule, the Potency entry in assay [3], in assay [4], in [5], in [8], in [9] and in [10] was “inactive” in each case. The Potency entry in [12] and in assay [14] was “inactive” in each case. In addition, in assay [13], the activation was -5.69% (inactive). Also, in assay [14], the viability change stood at 1.78%.
Take `COc1ccc2c(c1)/C(=C/c1cnc[nH]1)C(=O)N2`: the call in assay [2], in assay [6], in assay [7], in assay [17] and in assay [15] was inactive. Further, the Potency result in assay [3], in [4], in assay [16], in assay [8], in assay [9] and in assay [10] was “inactive” in each case. The Potency in assay [5] was 44.7 µM (active) and inactive. Further, in assay [13], the activation was 0.562% (inactive).
For `CN1CC[C@@]2(C)c3cc(O)ccc3N(C)C12` (stereo partly drawn), the Potency was 14.7 µM (active) in [1] and 0.0095 µM (active) in [16]. Besides, the result in assay [2], in [6], in assay [7], in assay [17] and in [15] was inactive. Besides, the Potency result in [4], in assay [5], in [8], in assay [10], in assay [11] and in assay [12] was “inactive” each time. In addition, the activation in [13] was -0.188% (inactive).
On to `C[N+]1(C)CCOC(O)(c2ccc(-c3ccc(C4(O)C[N+](C)(C)CCO4)cc3)cc2)C1` (stereo not drawn), for which the Potency result in assay [18], in [3], in [4], in [5], in assay [16] and in assay [8] was “inactive” each time. Moreover, the Potency entry in [9], in [10] and in assay [12] was “inactive” in each case. Further, the call in [2], in [6], in assay [7], in assay [17] and in [15] was inactive. Also, the activation in assay [13] was 1.19% (inactive).
Regarding `C[N+](C)(C)CC#CCOC(=O)Nc1cccc(Cl)c1`, the call in [2], in [6], in [7] and in [15] was inactive. Also, in [3], the Potency was 21.2 µM (active). Moreover, the Potency result in assay [4], in assay [5], in assay [16], in [8], in [9] and in [10] was “inactive” each time. Besides, the Potency entry in assay [11], in assay [12] and in assay [14] was “inactive” each time. In [13], the activation was 0.875% (inactive). Moreover, the viability change in assay [14] is -2.28%.
As to `CC(N)Cc1c[nH]c2ccc(OCc3cccs3)cc12` (stereo not drawn), the Potency entry in [1], in [3], in [4], in [5], in assay [9] and in [10] was “inactive” in each case. The Potency entry in assay [11], in [12] and in assay [14] was “inactive” in each case. The molecule was called inactive in [2], in assay [6], in [17] and in [15]. The activation in [13] is 3.5% (inactive). The viability change in assay [14] was -4.81%.

Values taken from PubChem BioAssay (NCATS).
